The text below walks through data of PubChem BioAssay (EPA / NIEHS).

Results filed as inconclusive are left out. Active and inactive are the calls of the source. Rule for the calls: active = hit-call score of the fitted dose curve at least 0.9, where 1 is the maximum; inconclusive = response in the unintended direction; inactive = score below 0.9.

The AC50 is the midpoint of the concentration-response curve, whichever way the signal moves.

This assay in a line: ACEA_ER_AUC_viability: ACEA Biosciences xCELLigence Real-Time Cell Analysis on Estrogen Receptor Agonism for Viability (AID 2283782).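 Note: hit means loss of impedance signal meaning reduced cell growth or viability.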 The method, boiled down:
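Viability endpoint: reduced impedance area under the curve relative to DMSO, recorded by real-time electrode sensing over ~80 h of continuous exposure. Duplicate plates of T47D in hormone-depleted medium; eight concentrations, 1:4 dilutions, 100 uM maximum.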
For the compound `NC(=O)CCl`, the AC50 was 39.6 µM (active).

On to `Cc1ccc(CCl)cc1`, for which the concentration at half-maximal activity (AC50) is 40.7 µM (active).

For `O=C(Cl)OCCOCCOC(=O)Cl`, the call was inactive.

Regarding `Nc1nc(N)nc(Cl)n1`, the call was inactive.

For `O=c1oc2ccccc2c(O)c1C(CC(O)c1ccc(-c2ccc(Br)cc2)cc1)c1ccccc1` (stereo not drawn), the AC50 was 22.7 µM (active).

For the compound `C[N+](C)(C)Cc1ccccc1`, the outcome was inactive.

Consider `CN(C1CCCCC1)C1CCCCC1`, for which the AC50 is 68.6 µM (active).

For `CCOC(=O)c1ccccc1S(=O)(=O)NC(=O)Nc1nc(Cl)cc(OC)n1`, the result was inactive.
